The results in this text go back to PubChem BioAssay (NCI).

Each structure is given as a SMILES string. This is part of a sample that, as a whole, favours compounds with a hit. Of some 83,000 tested, about 20% had one in any assay.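 Negative percent growth values reflect cell death: -40 means 40% of the cells present at the start died, and -100 means all died.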 Activity calls are given as the source filed them. Rule for the calls: active = growth percent below 10; inactive = the rest.

The test system of the assay is HL-60(TB) leukemia. Briefly: NCI-60 one-dose screen, 48 h (100 = growth as untreated, 0 = no growth, -100 = all killed). Conditions: 10 µM unless noted.

Take `CN=C(N)N/N=C(\C)c1ccc2c(c1)Cc1ccccc1-2`: the growth was -50.3% (active).
Then `COc1ccc(-c2nc3ccc(-c4nc5ccc(N6CCN(c7ccncc7)CC6)cc5[nH]4)cc3[nH]2)cc1OC`, with 35.3% (inactive); and `CCOC(=O)C1=C(c2ccccc2)NC(=O)NC1CN1C(=O)c2ccccc2C1=O` (centres undefined), with 57.4% (inactive); and `c1ccc(C(=NNc2nc3ccccc3o2)c2ccccn2)nc1`, with -11.8% (active).
Then `COc1ccc2c(c1)CC[C@@H]1[C@@H]2CC[C@]2(C)[C@@H](O)C(=O)C[C@@H]12`, with 108% (inactive).
Then `Nc1ccc(N=Nc2ccccc2)c2cc(S(=O)(=O)O)ccc12`, with 103% (inactive); and `Cc1nccc2c3ccc(OCc4cn(-c5ccc(Cl)cc5)nn4)cc3n(CC(C)C)c12`, with -49.4% (active); and `COc1ccccc1NS(=O)(=O)c1ccc2oc(SC(C)C)nc2c1`, with 53.6% (inactive).
Consider `CCC(C)(O)Cc1ccc(Cl)cc1` (centres undefined), for which the growth was 96% (inactive).
Then `O=C(Cn1ccnc1)NC(c1ccccc1)c1ccccc1`, with 96.7% (inactive); and `COc1cc(-c2cc(-c3ccc(Nc4ccnc5cc(Cl)ccc45)cc3)nc(N3CCOCC3)n2)cc(OC)c1OC`, with 68.2% (inactive); and `CC(=O)O[C@H]1CC[C@@]2(C)C(=CC[C@@H]3[C@@H]2CC[C@]2(C)C(Cl)=C(c4nc5ccc(Cl)cn5c4NC(C)(C)C)C[C@@H]32)C1`, with 91.9% (inactive).
Regarding `CCOc1ccc(N2C(=O)CCSC2=S)cc1`, the growth was 99.7% (inactive).
Take `CN(C)CCN1C(=O)c2cccc3cc(N)cc(c23)C1=O`: the growth is 1.68% (active).
Then `Cn1nc(-c2ccc(Cl)cc2)nc2c(=O)n(C)c(=O)nc1-2`, with -43.2% (active); and `CS(=O)(CCCCN=C=S)=NC(=O)c1c(F)c(F)c(F)c(F)c1F` (centres undefined), with 72.5% (inactive).
Then `O=C(CCOCCNC(=O)COc1ccc2c(c1)OCC(c1ccc(F)cc1)C2=O)NCCCC(O)(P(=O)(O)O)P(=O)(O)O` (centres undefined), with 104% (inactive); and `Nc1cc2c([nH]c[n+]2CC#CCCl)c(SCC#CCCl)n1`, with -17.8% (active).
Then `O=C1NC(=O)C(c2ccc(Cl)cc2Cl)N1` (centres undefined), with 107% (inactive); and `O=C1/C(=C\c2cccn2C(=O)c2ccccc2)c2ccccc2N1c1c(Cl)cccc1Cl`, with 9.37% (active).
For `COc1ccc(C(=O)/C=C/c2ccc(Cl)cc2)cc1S(N)(=O)=O`, the growth is -3.41% (active).
Then `CCOC(=O)C(C(C)=O)c1nc2sc3cc(Cl)c(Cl)cc3n2c(=O)c1C#N` (centres undefined), with 100% (inactive).
`Cc1ccc(C(=O)Cc2ccccc2)c(O)c1`: the growth was 70.9% (inactive).
Then `C[C@@H](Oc1cc(-n2cnc3ccc(CN4CCN(C)CC4)cc32)sc1C(N)=O)c1ccccc1C(F)(F)F`, with -19.4% (active); and `COc1ccc(Cn2cc(COc3cc(/C=C/C(=O)c4cc(OC)c(OC)c(OC)c4)ccc3OC)nn2)cc1`, with 80.3% (inactive).
Then `Cc1ccc(NC2=CC(=O)C(=O)c3ccccc32)cc1`, with 18.4% (inactive); and `Nc1nc2c(ncn2[C@@H]2O[C@H](CS)[C@@H](O)[C@H]2O)c(=O)[nH]1`, with 101% (inactive); and `O=C(Nc1cccc(Br)c1)Oc1cccc2cccnc12`, with 4% [100 µM] (active).
In the case of `O=c1c(Cc2ccc(F)cc2)cc(-c2ccccc2)nn1C/C(=N/O)c1ccccc1`, the growth is 24.8% (inactive).
Then `CC(=O)N(O)c1ccc(/C=C/c2ccccc2)cc1`, with 23.4% (inactive).
Then `Oc1ccccc1C=Nc1ccc(N2CCN(c3ccccc3)CC2)cc1`, with 54.6% (inactive); and `C=CCOc1ccc(/C(Cl)=N/N=C(\Cl)c2cc(OC)c(OC)c(OC)c2)cc1`, with 39.6% (inactive).
Then `Cc1cc[n+](CCCCCCCCCC[n+]2ccc(C)cc2)cc1`, with 95.3% (inactive); and `COc1cc(Cn2cc3c(c2)-c2onc(CO)c2CC3)cc(OC)c1OC`, with 77.5% (inactive).
As to `O=C(Nc1nc(-c2ccc(Cl)cc2)cs1)c1cc(-c2ccc(Br)cc2)nc2ccc(Cl)cc12`, the growth is -24.7% (active).
Then `Cn1cccc1-c1nc2c3c(ccc2[nH]1)C(=O)c1ccccc1C3=O`, with 82.3% (inactive).
Regarding `O=c1[nH]c(-c2ccncc2)nc2sc3c(c12)CCCCCC3`, the growth is 91.4% (inactive).
For the compound `COc1cc([C@@H]2c3cc4c(cc3[C@H](O)[C@H]3COC(=O)[C@H]23)OCO4)cc(OC)c1OC`, the growth is -50.2% (active).
Consider `COc1ccc(C2=NN(C(C)=O)C(c3c(C)nn(-c4ccccc4)c3N3CCOCC3)C2)cc1` (centres undefined), for which the growth is 101% (inactive).
As for `COc1cccc(C2C3=C(COC3=O)N(CCO)c3cc4c(cc32)OCCO4)c1` (centres undefined), the growth is -16.1% (active).
Then `COc1cc(/C=C2\COc3ccc(-c4ccccc4)cc3C2=O)cc(OC)c1`, with 42.9% (inactive); and `COc1ccc2[nH]cc(/C=C3/C(=O)Nc4ccc(Cl)cc43)c2c1`, with 53.4% (inactive); and `Nc1ncc(-c2ccc3ncnc(Nc4cccc(Cl)c4)c3c2)cn1`, with 58.1% (inactive).
Then `CC1(C)C2=C(C(=O)N1Cc1ccccc1)C(c1ccco1)N(C(=O)C1CCC1)CCN2` (centres undefined), with 99.1% (inactive); and `CC1(C)CC[C@]23CC[C@]4(C)[C@H](CC[C@@H]5[C@@]6(C)C/C(=C/c7ccncc7)C(=O)C(C)(C)[C@@H]6CC[C@]54C)[C@H]2[C@H]1OC3`, with 61% (inactive).
Then `C=C1CC[C@H](C(C)C)[C@@H]2[C@H]1[C@H]1CC(=C)[C@@H](O)CC[C@@](C)(O)[C@@H]2O1`, with 103% (inactive).
In the case of `CCCn1cnc2c(c1=N)C(c1ccc(F)cc1)c1sc3c(F)cccc3c1O2` (centres undefined), the growth is 3.36% (active).
Then `N#C/C(=C\c1c(-c2ccccc2)[nH]c2ccccc12)S(=O)(=O)c1ccccc1`, with -4.39% (active); and `Cc1sc2nc(CSc3nnc(-c4ccco4)o3)[nH]c(=O)c2c1C`, with 68.6% (inactive).
Then `c1ccc2[nH]c(-c3ccc(Nc4nc(N5CCCC5)nc5[nH]ncc45)cc3)nc2c1`, with -32.8% (active); and `COC(=O)c1ccc2c(c1)nc(-c1ccc(O)c(OC)c1)n2-c1cc(C(C)(C)C)[nH]n1`, with 103% (inactive); and `O=C(/C=C/c1cc2ccccc2[nH]c1=O)c1ccc(Cl)cc1`, with 11.6% (inactive).
Then `CCCCCCCCCCCCCCCCCCNC(=O)[C@H]1CSC(c2ccc(OC)c(F)c2)N1` (some centres undefined), with -60.3% (active); and `O=C(NCc1ccc(Cn2c(=O)sn(-c3ccccc3)c2=O)cc1)OCc1ccc2c(Br)cc(Br)c(O)c2n1`, with -41.3% (active).
For `CCN(C(=O)CN1CCN(c2cc3c(cc2F)c(=O)c(C(=O)O)cn3C2CC2)CC1)c1nc(-c2ccc(OC)cc2)cs1`, the growth was 30.1% (inactive).
Then `Clc1ccc(-c2nc(C(Cl)Cl)nc3cc(-c4ccccc4)nn23)cc1`, with 5.27% (active); and `COc1cnc2c(c1)C(=O)c1c-2n(CCCN2CCC(N)CC2)c(=O)c2cc([N+](=O)[O-])ccc12`, with 44.3% (inactive); and `O=C1OCC2=C1C(c1ccc3c(c1)OCO3)CC(=O)N2c1cccc(Cl)c1` (centres undefined), with 95.6% (inactive).
Take `Cc1c2ccncc2c(C)c2c1c1ccccc1n2CCCCCC(=O)O`: the growth was 104% (inactive).
Then `CCCCCCCCCCN(CCCCCCCCCC)CC(=O)c1ccc2cc(Br)c3ccccc3c2c1`, with -62.2% (active); and `CCCCCCCCn1cc(C2=C(c3coc4ccc(OC)cc34)C(=O)NC2=O)c2ccccc21`, with 133% (inactive); and `CN1CCN(Cc2ccc(NC(=O)c3cncc(C#Cc4cnc(N)c5ncccc45)c3)cc2C(F)(F)F)CC1`, with 13% (inactive).
Then `CC(=O)c1cnc2ccc(-c3cc(Cl)c(O)c(Cl)c3)nc2c1NC1CCC(CN(C)C)CC1` (centres undefined), with -14.8% [2.5 µM] (active); and `COc1cccc(CCNc2ncnc3c2ncn3Cc2nnc3c4ccccc4c(Cl)nn23)c1`, with 57.5% (inactive); and `O=C(CSc1nnc(-c2ccc(NC(=O)c3cccnc3)cc2)o1)Nc1cccc(Br)c1`, with 96.1% (inactive).
Then `Cc1ccc(-c2nn(Cc3cn(-c4cc(C)nc5ccccc45)nn3)c3ncnc(N)c23)cc1`, with 83.1% (inactive).
Consider `CSC(=S)N/N=C(\C)c1ccccn1`, for which the growth is -12.1% (active).
Turning to `O=C1OC(=O)C2C1C1(Cl)C(Cl)=C(Cl)C2(Cl)C2C(=O)OC(=O)C21` (centres undefined), the growth is 98% (inactive).
Then `COc1ccc(CSc2nc3cc(OC)c(OC)cc3c(=O)n2-c2ccc(OC)cc2OC)cc1`, with 112% (inactive).
As to `COc1ccc(C(=O)Cn2c(C(=O)c3ccc(Cl)cc3)nc3ccccc32)cc1`, the growth was 42.2% (inactive).
Then `CC(C)(C)OC(=O)CC(S(=O)(=O)c1ccccc1)S(=O)(=O)c1ccccc1`, with 76.2% (inactive); and `COc1cccc(/C=N\Nc2ccc([N+](=O)[O-])cn2)c1O`, with 57.5% (inactive).
Then `CC(C)c1[nH]nc2c(NCc3ccc(-c4ccccn4)cc3)nc(SCCN)nc12`, with -24.4% (active); and `Cn1ccnc1C(=O)/C=C/c1ccc(CC(=O)Nc2ccc(S(F)(F)(F)(F)F)cc2)cc1`, with -11.5% (active).
Then `O=C(/C=C(/C=C/c1coc2ccccc12)OB(F)F)/C=C/c1coc2ccccc12`, with 88.6% (inactive); and `COc1ccc2[nH]c(=O)c(/C=C/C(=O)c3ccccc3OC)cc2c1`, with -2.46% (active).
As for `CCc1ccc(CNc2ccc(N3CCOCC3)c(C(=O)O)c2)cc1`, the growth was 100% (inactive).
Then `CC(C)(C)OC(=O)CN1CCc2c(sc3ncnc(N/N=C/c4cccc5ccccc45)c23)C1`, with -9.67% (active).
Then `COc1cc(NC(N)=NCCC(C)(C)Oc2ccc(C(F)(F)F)cc2)ncc1C#N`, with -51.1% (active); and `CCOc1nc(-c2ccccc2)cc2c(O)c(C(=O)N/N=C/c3ccc(O)cc3O)[nH]c(=O)c12`, with 19.7% (inactive).
Consider `CN(C)CCCC(C#N)c1ccccc1` (centres undefined), for which the growth is 118% (inactive).
Then `C#COc1cccc(Nc2ncnc3cc(NC(=O)[C@@H](C)Cl)ccc23)c1`, with 10.9% [6.25 µM] (inactive); and `C#CCOC(=O)C(N)CSSCC(N)C(=O)O` (centres undefined), with 120% (inactive); and `COc1ccc(OC)c(/C=C/c2nc(SCc3ccccc3)n(-c3ccc(Cl)cc3)n2)c1`, with 1.31% (active).
